Hit rate of the full screen: of about 66,000 compounds, about 960 (1.5%) showed an effect of 50% or more. The sample holds strong results, similar compounds and a random draw of the others, so the mix is not that of the screen.
System: Trypanosoma brucei
Test: Trypanosoma brucei 72 hour study
Assay type: functional, organism-based
Parameters: scale not given: in the data most compounds retested in dose-response had high values

O=C1CCCCN1CCc1nc(-c2cccnn2)no1
Percent Effect (30 µM, 30.03 µM): -7.651%

CC(C)CNC(=O)[C@H]1C[C@@H]2CN(C(=O)NCCc3ccccc3)C[C@H]1O2
Percent Effect (30 µM, 30.03 µM): 5.175%

O=S1(=O)CCC(S(=O)(=O)c2cccc(S(=O)(=O)N3CCOCC3)c2)C1 (stereo not given)
Percent Effect (30 µM, 30.03 µM): -4.748%

Fc1ccccc1CN1CCC[C@@H](Cn2nnc(-c3cccs3)n2)C1
Percent Effect (30.3 µM, […]): -5.522%

Fc1ccccc1CN1CCC[C@H](Cn2nnc(-c3cccs3)n2)C1
Percent Effect (30.3 µM, […]): 82.08%

Fc1cccc(CN2CCC[C@H](Cn3nnc(-c4ccccn4)n3)C2)c1
Percent Effect (30.3 µM, […]): -22.29%

COc1cccc(CN2CCCC3(CCN(C(=O)N4CCCC4)C3)C2)c1.O=C(O)C(F)(F)F (stereo not given)
Percent Effect (30.3 µM, […]): -29.29%

COCCC1(C(=O)O)CCCN(C(=O)c2cc(Cl)ccc2F)C1 (stereo not given)
Percent Effect (30.3 µM, […]): -11.98%

COc1ccc(-n2cnnc2SCC(=O)NC(C)C)cn1
Percent Effect (30 µM, 30.03 µM): 21.81%

COc1ccc(-n2cnnc2SCC(=O)N(C)C(C)C)cn1
Percent Effect (30 µM, 30.03 µM): 19.1%

CCC(C)Sc1nncn1-c1ccc(OC)nc1 (stereo not given)
Percent Effect (30 µM, 30.03 µM): 74.74%

CCOC(=O)[C@]12CCCN(Cc3cccs3)C[C@H]1CN(C(C)=O)C2.O=C(O)C(F)(F)F
Percent Effect (30.3 µM, […]): -10.51%

Cn1cc(N2Cc3nc(N4CCOCC4)ncc3C2=O)cn1
Percent Effect (30.3 µM, […]): -24.66%

Cc1cc(C)n(-c2ccc(CNCc3cccc(C#N)c3)cn2)n1
Percent Effect (30.3 µM, […]): 62.16%

CNC(=O)COc1ccc(CNCc2ccc(F)cc2F)cc1
Percent Effect (30 µM, 30.03 µM): 4.908%

Cc1cc(C)n(-c2ccc(CNCc3ccc(OC(C)C)cc3)cn2)n1
Percent Effect (30 µM, 30.03 µM): -15.45%

Cc1cc(C)n(-c2ccc(CNCc3ccc(F)cc3F)cn2)n1
Percent Effect (30.3 µM, […]): 61.76%

Cc1ccc(CNCc2ccc(-n3nc(C)cc3C)nc2)cc1
Percent Effect (30 µM, 30.03 µM): -12.87%

COc1cc(CNCc2ccc(-n3nc(C)cc3C)nc2)cc(OC)c1
Percent Effect (30.3 µM, […]): 5.745%

Cc1cc(C)n(-c2ccc(CNCc3ccc(C)o3)cn2)n1
Percent Effect (30.3 µM, […]): 8.783%

Cc1cc(C)n(-c2ccc(CNCc3ccc(F)c(F)c3)cn2)n1
Percent Effect (30.3 µM, […]): 53.31%

COc1ccc(C)cc1CNCc1ccc(-n2nc(C)cc2C)nc1
Percent Effect (30 µM, 30.03 µM): -31.15%

CCn1cc(-c2c(C)c(C3CCOC(C)(C)C3)nc(N)c2C#N)cn1 (stereo not given)
Percent Effect (30 µM, 30.03 µM): -13.96%

Cc1ccc(C(=O)N2CCC3(CC2)CCN(Cc2ccccn2)C3=O)o1.O=C(O)C(F)(F)F
Percent Effect (30 µM, 30.03 µM): -16.24%

CCOCC(=O)N1CCOCC2(CCN(c3ncccn3)C2)C1.O=C(O)C(F)(F)F (stereo not given)
Percent Effect (30.3 µM, […]): -43.52%

Cc1cc(NC(=O)N(CCO)Cc2ccsc2)no1
Percent Effect (30.3 µM, […]): 3.821%

Cc1nc(CN2CC[C@@H]3O[C@@H](C(=O)N4CCOCC4)C[C@@H]32)cs1.O=C(O)C(F)(F)F
Percent Effect (30.3 µM, […]): -22.53%

CN(CCOc1cccc(S(C)(=O)=O)c1)c1ccccc1
Percent Effect (30 µM, 30.03 µM): -2.31%

CCC(CNc1ncnc2oc(C)nc12)Cc1ccccc1 (stereo not given)
Percent Effect (30.3 µM, […]): 10.79%

CCCOc1ccccc1CCCNc1ncnc2oc(C)nc12
Percent Effect (30.3 µM, […]): 99.92%

CCCOc1ccc(Cl)cc1CNc1ncnc2oc(C)nc12
Percent Effect (30.3 µM, […]): 18.57%

CC(=O)N1CCN(Cc2ccsc2)CC2(CC(=O)N(C)C2)C1.O=C(O)C(F)(F)F (stereo not given)
Percent Effect (30.3 µM, […]): -65.69%

O=C(c1cc(Cl)c[nH]c1=O)N1C[C@@H]2CC[C@H](C1)N(Cc1ccccc1)C2
Percent Effect (30 µM, 30.03 µM): -61.83%

CC(=O)N1N=C(COc2ccc(Cl)cc2)OC1c1ccccc1 (stereo not given)
Percent Effect (30 µM, 30.03 µM): -14.14%

Cc1ccc(CC(=O)NCC(O)c2cc(Cl)cc(Cl)c2)cn1 (stereo not given)
Percent Effect (30 µM, 30.03 µM): -24.81%
